Source: PubChem BioAssay (NCATS)
Inconclusive results are not listed. Active and inactive are the calls of the source. Calls follow the shape of the dose curve; as a rule, active = well fitted inhibition curve with a large enough effect; inconclusive = small, poorly fitted or top-dose-only effect; inactive = flat fitted curve, though single readings scatter.

Key:
Test in all cases: qHTS profiling for inhibitors of Plasmodium falciparum proliferation (AID 504749); also: nearly all actives have a fitted effect of over 60% in size
Conditions in all cases: P. falciparum in erythrocytes, SYBR Green DNA, 72 h; series mostly up to 12.8 µM
CP262 = system: CP262
Procedure, shortened: (§1)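 SYBR Green fluorescence of parasite DNA, read after lysis and overnight dark incubation, measured growth over 72 h in erythrocyte culture at 0.3% parasitemia and 2.5% hematocrit. Data normalised to DMSO and 0.29 uM artemisinin, with plate-drift correction.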

CP265 = system: CP265
Procedure, shortened: as §1

CP266 = system: CP266
Procedure, shortened: as §1

CP268 = system: CP268
Procedure, shortened: as §1

CP269 = system: CP269
Procedure, shortened: as §1

CP286 = system: CP286
Procedure, shortened: as §1

CP291 = system: CP291
Procedure, shortened: as §1

CP297 = system: CP297
Procedure, shortened: as §1

CP305 = system: CP305
Procedure, shortened: as §1

CP315 = system: CP315
Procedure, shortened: as §1

CP325 = system: CP325
Procedure, shortened: as §1

CP329 = system: CP329
Procedure, shortened: as §1

CP335 = system: CP335
Procedure, shortened: as §1

DFO2036 = system: DFO2036
Procedure, shortened: as §1

DIV14 = system: DIV14
Procedure, shortened: as §1

DIV17 = system: DIV17
Procedure, shortened: as §1

DIV30 = system: DIV30
Procedure, shortened: as §1

Dd2 = system: Dd2
Procedure, shortened: as §1

ECU = system: ECU
Procedure, shortened: as §1

FAB9 = system: FAB9
Procedure, shortened: as §1

GB4 = system: GB4
Procedure, shortened: as §1

HB3 = system: HB3
Procedure, shortened: as §1

ICS = system: ICS
Procedure, shortened: as §1

JCK = system: JCK
Procedure, shortened: as §1

N140 = system: N140
Procedure, shortened: as §1

P93_24 = system: P93_24
Procedure, shortened: as §1

P94_40 = system: P94_40
Procedure, shortened: as §1

PAD = system: PAD
Procedure, shortened: as §1

PC15 = system: PC15
Procedure, shortened: as §1

PC26 = system: PC26
Procedure, shortened: as §1

PC49 = system: PC49
Procedure, shortened: as §1

SC27B = system: SC27B
Procedure, shortened: as §1

TAB109 = system: TAB109
Procedure, shortened: as §1

TAB113 = system: TAB113
Procedure, shortened: as §1

TAB165 = system: TAB165
Procedure, shortened: as §1

Measured: Potency

COC(=O)N/N=C/C1=C[N+](=O)c2ccccc2[N+]1=O
inactive: CP262 | CP265 | CP266 | CP268 | CP269 | CP286 | CP291 | CP297 | CP305 | CP315 | CP325 | CP329 | CP335 | DFO2036 | DIV14 | DIV17 | DIV30 | Dd2 | ECU | FAB9 | GB4 | HB3 | ICS | JCK | N140 | P93_24 | P94_40 | PAD | PC15 | PC26 | PC49 | SC27B | TAB109 | TAB113 | TAB165
